From PubChem BioAssay (NCATS)
“And” between values parts separate entries of the source, which are not always exact repeats. Identical values can stand only once. Values without a mark were called inactive. Inconclusive results are not listed. A call without a number means that no potency is given here. The source made the active and inactive calls. The call rests on the fitted dose curve; in most records, active means well fitted curve in the direction sought with a large enough effect; inconclusive means small, poorly fitted or top-dose-only effect, or another doubt; inactive means no such curve, though single readings can be large; an effect the other way counts as inactive or inconclusive.

Key:
[1] = qHTS Assay for Identifying Gametocytocidal Compounds (AID 743244); further: potency means the concentration at half of the fitted maximal effect;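 on max response: actives lower the fluorescent signal which means gametocytes are killed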; conditions: P. falciparum 3D7 stage III-V gametocytes, alamarBlue, 72 h; max response: stronger effect = lower value
Outline: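 3D7 gametocytes, stages III–V, 20,000/well; cpd 72 h, 37 °C/5% CO2; + alamarBlue 24 h; fluor. Ex 525/Em 598.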

[2] = qHTS for compounds that reverse cellular toxicity of Amyloid beta (A-beta) peptide in yeast: LOPAC Validation Assay (AID 720559); conditions: yeast expressing A-beta; series mostly up to 46.1 µM
Outline: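 Rescue of A-beta toxicity was scored as yeast growth by 600 nm absorbance after 48 hr at 30 C with compound. Normalization used DMSO (negative) and equimolar ferric chloride plus clioquinol (positive).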

[3] = qHTS for Activators of Parkin Expression: LOPAC Validation Assay (NLuc Reporter) (AID 720572); conditions: Parkin promoter NanoLuc reporter cells, luminescence, percent of positive control, DMSO as zero; series mostly up to 46.1 µM
Outline: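 Neuronal line stably carrying a FLuc/NLuc coincidence reporter under the Parkin promoter, seeded 24 h, then dosed in 7-point series for 24 h at 37 C. NLuc luminescence read after FLuc; normalized to DMSO and positive control (100%).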

[4] = target: T1, Hexokinase-4 (Homo sapiens) + Glucokinase regulatory protein (Homo sapiens) (UniProt P35557+Q14397); assay: qHTS assay for inhibitors of recombinant human GCK-GKRP interaction: ADP-Glo assay (AID 743206); conditions: ADP-Glo luminescence, 60 min, 0% = vehicle-only wells with enzyme present; series mostly up to 76.9 µM
Outline: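 GST-GCK and FLAG-GKRP (15 nM each in the dispensed mix, with 2 uM S6P) react with 0.4 mM ATP and 5 mM glucose (final) in Hepes pH 7.6 for 60 min at room temperature. ADP is measured by ADP-Glo luminescence.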

[5] = target: T1, Hexokinase-4 (Homo sapiens) + Glucokinase regulatory protein (Homo sapiens); assay: qHTS assay for inhibitors of recombinant human GCK-GKRP interaction: HTRF assay (AID 743207); conditions: recombinant GCK-GKRP HTRF binding, 60 min, with sorbitol-6-phosphate; series mostly up to 57.5 µM
Outline: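 After 60 min equilibration at room temperature with anti-FLAG XL665 and anti-GST antibodies, FRET ratio (665/615 nm, excitation 320 nm) was read. Proteins: GST-GCK and FLAG-GKRP, each 5 nM, plus 2 uM S6P, pH 7.1 buffer; GCK-free wells define minimum signal.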

[6] = target: Arylsulfatase A (Homo sapiens) (UniProt P15289); assay: qHTS screen for enhancers of Arylsulfatase A (ASA1): LOPAC Validation Assay (AID 720538); conditions: ASA enzyme activity, LOPAC qHTS enhancer assay; series mostly up to 57.5 µM
Outline: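 Enhancer assay in patient-derived MLD fibroblasts carrying ASA-I179S: 48 h compound exposure at 37 C, then 14 h room-temperature pNCS turnover (0.5 mM final) in lysis buffer. Read by fluorescence at 525/598 nm after NaOH stop.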

T1 sequence (P35557 whole entry, looked up): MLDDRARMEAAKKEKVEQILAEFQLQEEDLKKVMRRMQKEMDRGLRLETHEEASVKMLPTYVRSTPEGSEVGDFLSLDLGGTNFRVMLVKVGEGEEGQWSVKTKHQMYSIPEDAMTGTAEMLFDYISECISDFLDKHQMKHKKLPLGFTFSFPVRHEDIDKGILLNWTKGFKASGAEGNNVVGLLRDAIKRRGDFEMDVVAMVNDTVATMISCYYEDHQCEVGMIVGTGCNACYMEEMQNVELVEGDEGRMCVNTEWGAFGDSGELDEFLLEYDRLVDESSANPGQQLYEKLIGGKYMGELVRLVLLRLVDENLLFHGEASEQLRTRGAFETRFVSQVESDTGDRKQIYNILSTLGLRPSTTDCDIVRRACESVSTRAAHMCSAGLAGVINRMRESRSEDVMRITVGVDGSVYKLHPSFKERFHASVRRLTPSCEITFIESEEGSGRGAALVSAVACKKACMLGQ
T1 sequence (Q14397 whole entry, looked up): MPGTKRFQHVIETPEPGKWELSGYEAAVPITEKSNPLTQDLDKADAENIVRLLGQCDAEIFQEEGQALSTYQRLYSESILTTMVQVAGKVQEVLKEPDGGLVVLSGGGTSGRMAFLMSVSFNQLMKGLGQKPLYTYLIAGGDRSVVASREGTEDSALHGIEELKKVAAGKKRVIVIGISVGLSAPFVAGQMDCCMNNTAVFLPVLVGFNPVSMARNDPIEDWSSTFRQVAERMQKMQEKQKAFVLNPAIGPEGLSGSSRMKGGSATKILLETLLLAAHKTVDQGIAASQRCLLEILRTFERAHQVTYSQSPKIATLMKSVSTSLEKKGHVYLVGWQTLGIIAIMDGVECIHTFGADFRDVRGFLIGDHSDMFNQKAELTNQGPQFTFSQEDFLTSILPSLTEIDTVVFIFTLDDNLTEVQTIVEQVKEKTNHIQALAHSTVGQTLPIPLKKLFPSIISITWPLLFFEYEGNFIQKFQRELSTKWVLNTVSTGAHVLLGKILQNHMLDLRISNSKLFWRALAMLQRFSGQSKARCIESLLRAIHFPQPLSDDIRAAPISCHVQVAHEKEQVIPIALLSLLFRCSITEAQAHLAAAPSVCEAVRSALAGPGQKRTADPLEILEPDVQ
Sequence of Arylsulfatase A (Homo sapiens) (P15289 whole entry, looked up): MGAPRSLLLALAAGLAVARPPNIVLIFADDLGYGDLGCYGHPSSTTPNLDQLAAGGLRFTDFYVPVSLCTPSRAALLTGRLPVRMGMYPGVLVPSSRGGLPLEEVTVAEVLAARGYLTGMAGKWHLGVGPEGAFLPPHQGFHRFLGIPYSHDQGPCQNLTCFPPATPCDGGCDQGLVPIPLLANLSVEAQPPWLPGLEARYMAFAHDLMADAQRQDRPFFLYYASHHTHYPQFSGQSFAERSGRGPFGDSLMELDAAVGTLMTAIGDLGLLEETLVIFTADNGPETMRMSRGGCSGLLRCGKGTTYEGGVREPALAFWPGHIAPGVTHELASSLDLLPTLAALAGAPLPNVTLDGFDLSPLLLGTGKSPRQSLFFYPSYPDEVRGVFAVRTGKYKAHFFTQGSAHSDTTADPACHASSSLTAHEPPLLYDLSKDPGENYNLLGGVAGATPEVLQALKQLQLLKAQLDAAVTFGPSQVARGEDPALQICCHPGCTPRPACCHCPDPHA

## Cn1nnc2c(C(N)=O)ncn2c1=O
[1]
  max response: -7.58%

## NCCCC(O)(P(=O)(O)O)P(=O)(O)O
[1]
  max response: 14.9%

## COc1nc(N)nc2c1ncn2[C@@H]1O[C@H](CO)[C@@H](O)[C@@H]1O
[1]
  max response: 4.43%

## Cc1oc(=O)oc1CN1CCN(c2cc3c(cc2F)c(=O)c(C(=O)O)c2n3C(C)S2)CC1 (stereo unspecified)
[1]
  max response: 2.62%

## O=NN(CCCl)C(=O)NC1CCCCC1
[1]
  max response: -7.36%

## NC(=O)c1ccc2[nH]ccc2c1
[2]
  outcome: inactive
[3]
  outcome: inactive
[4]
  outcome: inactive
[5]
  outcome: inactive
[1]
  max response: 11.4%

## CN(C)CCc1c[nH]c2ccc(C[C@H]3COC(=O)N3)cc12
[1]
  max response: -7.68%

## CC1CC2C3CCC4=CC(=O)C=C[C@]4(C)[C@@]3(F)[C@@H](O)C[C@]2(C)[C@@]1(O)C(=O)CO (stereo partly specified)
[6]
  outcome: inactive
[2]
  outcome: inactive
[3]
  outcome: inactive
[4]
  outcome: inactive
[5]
  outcome: inactive
[1]
  max response: 8.59%

## C[C@@H]1C[C@H]2[C@@H]3CCC4=CC(=O)C=C[C@]4(C)[C@@]3(Cl)[C@@H](O)C[C@]2(C)[C@@]1(OC(=O)c1ccco1)C(=O)CCl
[1]
  max response: 3.64%

## Cc1onc(-c2ccccc2Cl)c1C(=O)N[C@@H]1C(=O)N2[C@@H]1SC(C)(C)[C@@H]2C(=O)O
[1]
  max response: -11.3%

## Cc1ccc(S(=O)(=O)N[C@@H](Cc2ccccc2)C(=O)CCl)cc1
[6]
  outcome: inactive
[2]
  outcome: inactive
[3]
  outcome: inactive
[4]
  outcome: inactive
[5]
  outcome: inactive
[1]
  max response: 11.5%

## CNS(=O)(=O)Cc1ccc2[nH]cc(CCN(C)C)c2c1
[1]
  max response: 0.507%

## CCn1cc(C(=O)O)c(=O)c2cc(F)c(N3CCNCC3)nc21
[1]
  max response: 0.203%

## NC(=O)c1cccc(N)c1
[6]
  outcome: inactive
[2]
  outcome: inactive
[3]
  outcome: inactive
[4]
  outcome: inactive
[5]
  outcome: inactive
[1]
  max response: 25.5%

## Nc1nc(F)nc2c1ncn2[C@@H]1O[C@H](CO)[C@@H](O)[C@@H]1O
[1]
  max response: 0.368% and 0.376%

## CCCCS(=N)(=O)CCC(N)C(=O)O (stereo unspecified)
[6]
  outcome: inactive
[2]
  outcome: inactive
[3]
  outcome: inactive
[4]
  outcome: inactive
[5]
  outcome: inactive
[1]
  max response: -16.7%

## CN(CCOc1ccc(CC2SC(=O)NC2=O)cc1)c1ccccn1 (stereo unspecified)
[1]
  max response: 11.4%

## CC(C)OC(=O)OCOP(=O)(CO[C@H](C)Cn1cnc2c(N)ncnc21)OCOC(=O)OC(C)C
[1]
  max response: 5.62% and 30.5%

## CCN(CC)CC#CCOC(=O)C(O)(c1ccccc1)C1CCCCC1 (stereo unspecified)
[6]
  outcome: inactive
[2]
  outcome: inactive
[3]
  outcome: inactive
[4]
  outcome: inactive
[5]
  outcome: inactive
[1]
  max response: -0.0303% and 25.9%

## COc1cccc(N(C)C(=S)Oc2ccc3c(c2)CCCC3)n1
[1]
  max response: -0.766%

## CCN1CCCC1CNC(=O)c1cc(S(N)(=O)=O)ccc1OC (stereo unspecified)
[6]
  outcome: inactive
[2]
  outcome: inactive
[3]
  outcome: inactive
[4]
  outcome: inactive
[5]
  outcome: inactive
[1]
  max response: 13%

## O=C(O)CSCC(=O)NC1CCSC1=O (stereo unspecified)
[1]
  max response: -6.62%

## COC(=O)Nc1nc2ccc(Sc3ccccc3)cc2[nH]1
[1]
  max response: 2.65%

## CO[C@@]12[C@H](COC(N)=O)C3=C(C(=O)C(C)=C(N)C3=O)N1C[C@@H]1N[C@@H]12
[1]
  max response: -9.88%

## Oc1c(Cl)cc(Cl)c2cccnc12
[1]
  Potency: 7.08 µM (active)

## OCc1ccc(-c2nn(Cc3ccccc3)c3ccccc23)o1
[6]
  outcome: inactive
[2]
  outcome: inactive
[3]
  outcome: inactive
[4]
  outcome: inactive
[5]
  outcome: inactive
[1]
  max response: -5.09%

## CCN[C@H]1C[C@H](C)S(=O)(=O)c2sc(S(N)(=O)=O)cc21
[1]
  max response: 4.01%

## COc1cnc(NS(=O)(=O)c2ccc(N)cc2)nc1
[1]
  max response: 7.05%

## O=C(O)C1CCCN(CCC=C(c2ccccc2)c2ccccc2)C1 (stereo unspecified)
[2]
  outcome: inactive
[3]
  outcome: inactive
[4]
  outcome: inactive
[5]
  outcome: inactive
[1]
  max response: 17.5%

## C[C@@H](CN1CC(=O)NC(=O)C1)N1CC(=O)NC(=O)C1
[1]
  max response: 9.49%

## CC1=C(C(=O)O)N2C(=O)[C@@H](NC(=O)C(N)c3ccccc3)[C@H]2SC1 (stereo partly specified)
[6]
  outcome: inactive
[2]
  outcome: inactive
[3]
  outcome: inactive
[4]
  outcome: inactive
[5]
  outcome: inactive
[1]
  max response: 7.37%

## COc1ncnc(NS(=O)(=O)c2ccc(N)cc2)c1OC
[1]
  max response: -8.03%

## COc1cc2ncnc(Nc3cccc(Cl)c3)c2cc1OC
[6]
  outcome: inactive
[2]
  outcome: inactive
[3]
  outcome: inactive
[4]
  outcome: inactive
[5]
  outcome: inactive
[1]
  max response: 13.8%
